ATXN2 expr inh: ATXN2 expression inhibition; HEK-293 ATXN2-luciferase reporter, luminescence, 24 h; Potency, µM (top dose mostly 57 µM), for inactives: top-dose activity change, negative = inhibition, actives largely listed as inhibitors; 360,000 compounds, 0.72% hits; AID 1745845; note: % is set by controls: 0 for no effect and ±100 for the full control effect; nearly all actives have a fitted effect of over 55% in size
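qHTS (up to 57 uM final) was run with 24 h compound exposure of reporter cells at 37 °C. Each well was multiplexed: SteadyGlo luminescence measured ATXN2-luciferase expression after a fluorogenic Gly-Phe-AFC viability readout (25 uM final).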
S2 tox: reduces viability in counter-screen for ATXN expression inhibitors; AID 651635; S2 cells (HEK-293 line with an ATXN2-luciferase reporter) viability, CellTiter-Fluor protease fluorescence, 24 h; Potency, µM (highest dose often 56.7 µM), usual class: cytotoxic; 400,000 compounds, 0.49% hits; note: nearly all actives have a fitted effect of over 40% in size
TGFb SMAD3 inh: TGF-b pathway inhibition. 410,000 compounds, 1.2% hits. HepG2 CAGA-GFP TGF-b/SMAD3 reporter, GFP fluorescence, 18 h; TGF-beta stimulated, 500 pg/mL final. Potency, µM (highest dose often 46.1 µM), for inactives: at the highest dose activity, negative = inhibition, hits mostly inhibitors. AID 588855; note: % is set by controls: 0 for no effect and ±100 for the full control effect; nearly all actives have a fitted effect of over 65% in size
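Read-out: total well GFP (ex488/em500-530) summed from mean per-cell fluorescence. Cells: HEPG2 CAGA-GFP, 1% FBS DMEM, 18 h at 37 degrees C with 500 pg/mL final TGF-beta. Unstimulated wells served as the full-inhibition control; stimulated DMSO wells = 0%.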
Apoferritin bind: candidate novel general anesthetic via apoferritin binding. apoferritin/1-aminoanthracene competitive binding, fluorescence. 350,000 compounds, 0.074% hits. P02791. Potency, µM (series often up to 77.5 µM), inactives show at the highest dose activity change, negative = displacement, hits mostly inhibitors; note: % is set by controls: 0 for no effect and ±100 for the full control effect; nearly all actives have a fitted effect of over 20% in size
Target sequence (P02791 2-175 limits assumed): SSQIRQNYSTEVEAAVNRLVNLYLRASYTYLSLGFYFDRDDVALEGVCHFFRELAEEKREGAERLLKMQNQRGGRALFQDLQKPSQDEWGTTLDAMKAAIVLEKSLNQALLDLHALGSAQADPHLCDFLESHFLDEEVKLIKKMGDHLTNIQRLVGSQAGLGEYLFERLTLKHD
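10 uM apoferritin + 50% sat. 1-AMA, PBS; cpd 10 min RT; Ex380/Em535 endpoint; normalized to free probe vs complex; 4-param Hill fit; propofol titration as pos. ctrl.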
HepG2 tox: kills HepG2 cells in TGF-b inhibitor counter-screen | HepG2 CAGA-GFP viability, ATP luminescence, 18 h | Potency, µM (top dose mostly 46.1 µM), for inactives: at the highest dose activity change, negative = cytotoxicity, actives largely listed as cytotoxic | 410,000 compounds, 0.76% hits | AID 588856
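CellTiter-Glo luminescence gave cytotoxicity after 18 hours at 37 degrees C. The cells were HepG2 CAGA-GFP in 1% FBS DMEM, stimulated with 500 pg/mL TGF-beta after compound addition. %Activity was normalised to no-cell wells (complete cell-killing) and DMSO (no toxicity), and curves were fitted and classified.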
An asterisk follows results filed as active; i = inactive; ? = inconclusive; / = no result shown; ! = not confirmed by another sample; [ ] = another dose, or the depositor's remark. Sampled rows, rich in hits. Any-hit rate of the full collection: about 2.4%. Calls come from the whole dose curve; as a rule, active = well fitted curve in the direction sought with a large enough effect; inconclusive = small, poorly fitted or top-dose-only effect, or another doubt; inactive = no such curve, though single readings can be large; an effect the other way counts as inactive or inconclusive. Potency is the fitted concentration of half-maximal effect.

SMILES | ATXN2 expr inh | S2 tox | TGFb SMAD3 inh | Apoferritin bind | HepG2 tox
CC(Nc1cccc2ccccc12)C(=O)N/N=C/c1ccc([N+](=O)[O-])cc1 (stereo not drawn) | -12% | i | ? | 4% | -25%
Fc1ccc(-c2nc3ccc(Br)cn3c2Cc2cccc(Cl)c2)cc1 | -24% | ? | ? | / | 4%
Cc1ccc(C)c(NC(=O)CSc2n[nH]c(-c3ccccn3)n2)c1 | 18µM* | ? | -21% | -6% | -4%
C#CC[N+](C)(C)CCCCCCCCCC | ? | i | ? | 5% | -37%
CC(C)N(C(=O)CSc1cn(CC(=O)N2CCCCCC2)c2ccccc12)C(C)C | / | / | 13µM* | ? | -24%
COc1cc(OC)cc(C2=Nn3c(nnc3-c3cccc(OC)c3)SC2)c1 | / | / | / | -5% | /
Cc1ccc(NC(=O)Nc2ccc3nc(N4CCN(C)CC4)cc(C)c3c2)cc1C | 11% | i | 25% | 65% | -20%
CC(C)C[C@H](NC(=O)[C@@H](NC(=O)c1cccc(-c2ccccc2)n1)[C@@H](C)O)B(O)O | 0.061µM* | / | / | / | /
CCN1CCN(c2ccc(Cl)cc2NC(=O)c2ccc(-n3nc(C)cc3C)cc2)CC1 | ? | i | -6% | / | 22µM*
O=C(O)Cn1cc(/C=N/Nc2ccc([N+](=O)[O-])cn2)c2ccccc21 | 2% | ? | 1% | -14% | -17%
Cc1ccc(C)c(CN2CCC(CNC(=O)Nc3ccc(Br)cc3F)CC2)c1 | 20µM*! | ? | ? | -8% | -84%
C[C@@H]1CN([C@H](C)CO)C(=O)CCCn2nncc2CO[C@H]1CN(C)S(=O)(=O)c1ccc(Oc2ccccc2)nc1 | 14% | i | -32% | / | -34%
CCOc1ccc(C(=O)/C=C/Nc2ccc(S(=O)(=O)N=C(N)N)cc2)cc1 | -17% | ? | 20µM* | 1% | -5%
NC(c1csc(NC(=O)Nc2ccccc2)n1)C1CCCCC1 (stereo not drawn) | -6% | i | ? | / | -82%
Cc1ccc(Cn2cc(/C=N/Nc3ccc([N+](=O)[O-])cn3)c3ccccc32)cc1 | -15% | i | 4.5µM* | -2% | -33%
COc1ccc(CNCCC(c2ccc(OC(C)C)cc2)C(C)C)cc1OC (stereo not drawn) | 32µM* | / | ? | -15% | 16µM*
Cn1c(SCC2CCCO2)nnc1C1CCN(Cc2ccc(-c3cccc(Cl)c3)o2)CC1 (stereo not drawn) | / | i | / | / | /
COc1ccc(-c2cc(C(F)(F)F)nc(SCCC(=O)Nc3ccc(OC)c(OC)c3)n2)cc1 | -8% | i | 0% | -17% | -50%
Nc1c(N2CCCC2)cc(Cl)c2nonc12 | -20% | i | 10µM* | -5% | -96%
O=C(O)c1ccc(-c2c[nH]c3ncc(-c4ccccc4)cc23)cc1C1CCCC1 | 4% | / | / | / | /
Nc1ccc2c(c1)C1(CCC2)NC(=O)NC1=O (stereo not drawn) | / | i | -9% | / | 7%
COc1ccc(C(=O)Nc2ccc(N3CCN(C)CC3)cc2)cc1 | / | ? | -3% | -4% | -4%
C=C1NN(CC2CC2)C(=O)N1c1ccc(OCc2ccccc2)cc1 | / | / | -2% | / | -34%
O=C(NCCCn1ccnc1)c1nn2c(C(F)(F)F)cc(-c3ccc(Br)cc3)nc2c1Cl | ? | ? | 18% | -9% | 5.6µM*
OC(c1ccc(F)cc1)c1nc(-c2cncnc2)cs1 (stereo not drawn) | -2% | i | 0% | / | 3.5µM*
SMILES | ATXN2 expr inh | S2 tox | TGFb SMAD3 inh | Apoferritin bind | HepG2 tox
CC(=O)c1ccc(NC(=O)c2cnn3c2NC(=C2CC2)C=C3C(F)F)cc1 | / | / | 5% | / | 14%
CC(C)=CCc1c(O)cc(O)c2c(=O)c3c(CC=C(C)C)c(O)ccc3oc12 | ? | 25µM* | 4µM* | / | 16µM*
O=[N+]([O-])c1ccc(NC(=S)NCCc2ccc(F)cc2)cc1 | ? | ? | ? | -12% | 13µM*
O=C(Cc1cccc(C(F)(F)F)c1)NCc1cccc(Cl)c1 | -9% | i | 0% | ? | -6%
Cc1ccc(OCCN2CCC2(C)C(=O)NCc2ccc(C(F)(F)F)cc2)cc1 (stereo not drawn) | 0% | i | 13µM* | / | -39%
O=C(c1ccc2c(c1)C(=O)N(CCCO)C2=O)c1ccc2c(c1)C(=O)N(CCCO)C2=O | -1% | i | 7% | -1% | -27%
Nn1cnc2c(c1=O)C1(CCCCC1)Cc1ccccc1-2 | -13% | i | 8.9µM* | -5% | 11µM*
Cc1ccc(C(=O)Nc2ccc(C(F)(F)F)n(C)c2=O)cc1 | 42% | i | ? | -1% | 1%
COC1=CC(=O)c2c(ccc3ncnc(N)c23)C1=O | 2.8µM* | 3.5µM* | 0.89µM* | / | 1.4µM*
COc1cccc(-c2cnc3c(NC=O)cc(-c4ccccc4)cn23)c1 | 0% | i | 8.9µM* | / | -30%
Cc1cc(C)c2c(c1)-c1c(ssc1=S)C(C)(C)N2C(=O)CSc1nncn1C | ? | ? | 6.3µM* | ? | -25%
O=S(=O)(CC(CN1CCCC1)N1CCCC1)c1ccc2ccccc2c1 (stereo not drawn) | -1% | 11µM* | 0% | -12% | -24%
CC(C)CN1CC(COCc2ccccc2)Oc2ccccc2S1(=O)=O (stereo not drawn) | 1% | i | ? | / | -14%
O=C1CS(=O)(=O)N(Cc2ccc(F)cc2)c2ccccc21 | -3% | i | ? | / | -5%
C=CCC(O)CC1C2C(CC(O)CC=C)C3C1C3C2OC(C)(C)C (stereo not drawn) | / | / | / | -9%[15.3 µM] | /
COc1ccc(Cl)cc1NC(=O)CSc1c2c(nc3ccccc13)CCC2 | / | / | ? | ? | -37%
